Measurements published in PubChem BioAssay (NCATS).
Records with an inconclusive call do not appear. Active and inactive are the calls of the source. Unless noted, the call rests on the fitted dose curve; in most records, active means well fitted curve in the direction sought with a large enough effect; inconclusive means small, poorly fitted or top-dose-only effect, or another doubt; inactive means no such curve, though single readings can be large; an effect the other way counts as inactive or inconclusive.

Columns and labels:
[1] = target: Cytochrome P450 1A2 (Homo sapiens) (UniProt P05177); experiment: p450-cyp1a2 (AID 410; calls by dose curve; further: potency means the concentration at half of the fitted maximal effect)
Procedure, shortened: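 O-Demethylation of luciferin 6' methyl ether by human CYP1A2 is monitored as luciferase luminescence. Substrate sits at Km (100uM); enzyme is 20nM. Values are scaled to 57 uM furafylline as maximal inhibition.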

[2] = Cell Viability - HUV-EC-C (AID 542);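 further: cells exposed to compound for 40 hours; nearly all actives have a fitted effect of over 35% in size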; further: potency means the concentration at half of the fitted maximal effect; on activity change, negative = cytotoxicity: on the % scale 0 is the no-effect control and ±100 the full control effect
Procedure, shortened: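 Cells were seeded at 1000 per well and incubated 5 hr at 37 °C before compound addition. After 40 hr at 37 °C, CellTiter-Glo reagent was added for 20 min and luminescence read. AC50 values came from Hill-equation modelling.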

[3] = Cell Viability - Mesenchymal (AID 546); conditions: mesenchymal cells viability, qHTS; activity change, negative = cytotoxicity: at 91.7 µM (top of the series);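 further: cells exposed to compound for 40 hours before reading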; further: potency means the concentration at half of the fitted maximal effect;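 on activity change, negative = cytotoxicity: 0% = DMSO only and -100% = 100 µM tamoxifen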
Procedure, shortened: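 CellTiter-Glo luminescence (intracellular ATP, 20 min room temperature) after 40 hr compound exposure at 37 °C of 1000 glomerulus-derived human kidney mesenchymal cells/well; AC50 values obtained by fitting qHTS concentration-response data to the Hill equation.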

[4] = target: Voltage-gated inwardly rectifying potassium channel KCNH2 (Homo sapiens) (UniProt Q12809); experiment: qHTS Assay for Small Molecule Inhibitors of the Human hERG Channel Activity (AID 588834);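 further: top concentration of the series differs between compounds; on the % scale 0 is the no-effect control and ±100 the full control effect; lower thallium flux fluorescence means stronger hERG block; nearly all actives have a fitted effect of over 50% in size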
Procedure, shortened: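 In hERG-transduced U2OS cells, dye-loaded for 1 hr at room temperature in dark, test compounds incubated 10 min at 37 °C before thallium stimulation. AC50 values derived by Hill modelling of concentration-response.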

[5] = MultiTox-Fluor Cytotoxicity Assay - LYMP1-001 - Live Cells (AID 947); further: potency means the concentration at half of the fitted maximal effect;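 on activity change, negative = cytotoxicity: 0% = DMSO only and full inhibition = tetraoctylammonium bromide control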
[6] = MultiTox-Fluor Cytotoxicity Assay - LYMP1-003 - Dead Cells (AID 961); further: nearly all actives have a fitted effect of over 70% in size; further: potency means the concentration at half of the fitted maximal effect
Procedure, shortened: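 Dead-cell protease release, detected as bis-AAF-R110 fluorescence at 485/520 nm, was measured in LYMP1-003 cells after 16 h compound treatment at 37 C. AC50 values came from Hill-modeled qHTS curves normalized to DMSO (0%) and 15 uM tetraoctylammonium bromide (100%).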

[7] = Cell Viability - LYMP1-003 - Assay at 40 hr (AID 964); further: nearly all actives have a fitted effect of over 60% in size; further: potency means the concentration at half of the fitted maximal effect
Procedure, shortened: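 Luminescent ATP signal (CellTiter-Glo) served as the viability read-out after 40 hr compound treatment of human lymphoblastoid LYMP1-003 cells at 37 C. Decreases in ATP were fitted with the Hill equation to give AC50.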

[8] = Cell Viability - LYMP2-004 (AID 966); further: nearly all actives have a fitted effect of over 65% in size; further: potency means the concentration at half of the fitted maximal effect;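 on activity change, negative = cytotoxicity: plate controls were DMSO only for no effect and tetraoctylammonium bromide control for full effect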
Procedure, shortened: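 qHTS cytotoxicity: human lymphoblastoid line, 24 hr compound treatment, 37 C, complete medium. Viability read as cellular ATP via luciferase luminescence; tetraoctylammonium bromide served as positive control.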

[9] = Cell Viability - LYMP2-011 (AID 969); further: nearly all actives have a fitted effect of over 60% in size; further: potency means the concentration at half of the fitted maximal effect
Procedure, shortened: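 In this qHTS cytotoxicity format, compounds are tested across concentrations on human lymphoblastoid cells in complete medium for 24 hours at 37 C. Viability is taken as cellular ATP measured by luciferase luminescence.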

[10] = Cell Viability - LYMP2-013 (AID 970); further: nearly all actives have a fitted effect of over 55% in size; further: potency means the concentration at half of the fitted maximal effect
Procedure, shortened: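 Cytotoxicity is scored as a concentration-dependent drop in intracellular ATP in human lymphoblastoid cells after 24 hr compound exposure at 37 C. ATP is quantified by luciferase luminescence, and AC50 values come from Hill-equation modeling.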

[11] = Cell Viability - LYMP2-015 (AID 971); further: nearly all actives have a fitted effect of over 55% in size; further: potency means the concentration at half of the fitted maximal effect
Procedure, shortened: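 Cells are seeded at 2500 per well and incubated 5 hr at 37 C. Compounds are added across a concentration series for 24 hr at 37 C. CellTiter-Glo is added, and luminescence is read after 30 min at room temperature.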

[12] = Cell Viability - LYMP2-017 (AID 972); further: nearly all actives have a fitted effect of over 55% in size; further: potency means the concentration at half of the fitted maximal effect; on activity change, negative = cytotoxicity: on the % scale 0 is the no-effect control and ±100 the full control effect
Procedure, shortened: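 Cytotoxicity is scored as a concentration-dependent drop in cellular ATP in a human lymphoblastoid line after 24 hr treatment at 37 C. Values are AC50s from Hill-equation modelling.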

[13] = Cell Viability - LYMP2-019 (AID 973); further: nearly all actives have a fitted effect of over 55% in size; further: potency means the concentration at half of the fitted maximal effect;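 on activity change, negative = cytotoxicity: 0% = DMSO alone and full effect = 92 µM tetraoctylammonium bromide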
Procedure, shortened: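 Cytotoxicity is scored as a concentration-dependent drop in cellular ATP after cells (2500/well) receive compound for 24 hr at 37 C. Tetraoctylammonium bromide serves as positive control.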

[14] = Cell Viability - LYMP2-023 (AID 975); further: nearly all actives have a fitted effect of over 55% in size; further: potency means the concentration at half of the fitted maximal effect;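 on activity change, negative = cytotoxicity: plate controls were DMSO only for no effect and 92 µM tetraoctylammonium bromide control for full effect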
Procedure, shortened: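 Steps: seed 2500 human lymphoblastoid cells per well, incubate 5 hr at 37 C, add compound for 24 hr at 37 C, add CellTiter-Glo, hold 30 min at room temperature, read luminescence. AC50 derived by Hill modelling.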

[15] = Cell Viability - LYMP2-025 (AID 976); further: potency means the concentration at half of the fitted maximal effect;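 on activity change, negative = cytotoxicity: plate controls were DMSO only for no effect and tetraoctylammonium bromide control for full effect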
Procedure, shortened: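 Acute cytotoxicity is scored as a concentration-dependent fall in intracellular ATP, measured by luciferase luminescence, in human lymphoblastoid LYMP2-025 cells exposed to compound for 24 hours at 37 C. AC50 values come from standard Hill fits.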

[16] = Cell Viability - LYMP2-006 (AID 978); further: nearly all actives have a fitted effect of over 60% in size; further: potency means the concentration at half of the fitted maximal effect; on activity change, negative = cytotoxicity: on the % scale 0 is the no-effect control and ±100 the full control effect
Procedure, shortened: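 Human lymphoblastoid cells, 2500 per well, were preincubated 5 hr at 37 C, then exposed to compounds for 24 hr at 37 C in complete medium. Viability was read as intracellular ATP by CellTiter-Glo luminescence; AC50 from Hill-equation fits of qHTS concentration-response data.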

[17] = Cell Viability - LYMP2-010 (AID 981); further: nearly all actives have a fitted effect of over 55% in size; further: potency means the concentration at half of the fitted maximal effect
Procedure, shortened: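 Steps: seed 2500 LYMP2-010 cells per well; incubate 5 hr at 37 C; add compound; incubate 24 hr at 37 C; add CellTiter-Glo, wait 30 min at room temperature; read luminescence. Concentration-response fitted to Hill equation for AC50.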

[18] = Cell Viability - LYMP2-014 (AID 983); further: nearly all actives have a fitted effect of over 50% in size;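 on activity change, negative = cytotoxicity: plate controls were DMSO only for no effect and 92 µM tetraoctylammonium bromide for full effect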
Procedure, shortened: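 Cells are plated at 2500/well and left 5 hr at 37 C. Compounds are added across a concentration range and incubated 24 hr at 37 C in complete medium. CellTiter-Glo is added, and luminescence is read after 30 min at room temperature.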

[19] = Cell Viability - LYMP1-002 - Assay at 40 hr (AID 994); further: nearly all actives have a fitted effect of over 60% in size
Procedure, shortened: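 Cells are plated at 2500 per well and rested 5 hr at 37 C. Compounds are added and incubated 40 hr at 37 C. CellTiter-Glo reagent is added for 30 min at room temperature before luminescence is read.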

[20] = qHTS assay for small molecule disruptors of the mitochondrial membrane potential - 5 hr assay (AID 651755; calls by dose curve; further: on the % scale 0 is the no-effect control and ±100 the full control effect; nearly all actives have a fitted effect of over 40% in size)
Procedure, shortened: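 Membrane-potential dye readout: red aggregate (540 ex/590 em) versus green monomer (490 ex/535 em) fluorescence after 30 min dye loading, following 5 hr compound exposure at 37C of overnight-plated HepG2 cells.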

Voltage-gated inwardly rectifying potassium channel KCNH2 (Homo sapiens), sequence (Q12809 whole entry, looked up): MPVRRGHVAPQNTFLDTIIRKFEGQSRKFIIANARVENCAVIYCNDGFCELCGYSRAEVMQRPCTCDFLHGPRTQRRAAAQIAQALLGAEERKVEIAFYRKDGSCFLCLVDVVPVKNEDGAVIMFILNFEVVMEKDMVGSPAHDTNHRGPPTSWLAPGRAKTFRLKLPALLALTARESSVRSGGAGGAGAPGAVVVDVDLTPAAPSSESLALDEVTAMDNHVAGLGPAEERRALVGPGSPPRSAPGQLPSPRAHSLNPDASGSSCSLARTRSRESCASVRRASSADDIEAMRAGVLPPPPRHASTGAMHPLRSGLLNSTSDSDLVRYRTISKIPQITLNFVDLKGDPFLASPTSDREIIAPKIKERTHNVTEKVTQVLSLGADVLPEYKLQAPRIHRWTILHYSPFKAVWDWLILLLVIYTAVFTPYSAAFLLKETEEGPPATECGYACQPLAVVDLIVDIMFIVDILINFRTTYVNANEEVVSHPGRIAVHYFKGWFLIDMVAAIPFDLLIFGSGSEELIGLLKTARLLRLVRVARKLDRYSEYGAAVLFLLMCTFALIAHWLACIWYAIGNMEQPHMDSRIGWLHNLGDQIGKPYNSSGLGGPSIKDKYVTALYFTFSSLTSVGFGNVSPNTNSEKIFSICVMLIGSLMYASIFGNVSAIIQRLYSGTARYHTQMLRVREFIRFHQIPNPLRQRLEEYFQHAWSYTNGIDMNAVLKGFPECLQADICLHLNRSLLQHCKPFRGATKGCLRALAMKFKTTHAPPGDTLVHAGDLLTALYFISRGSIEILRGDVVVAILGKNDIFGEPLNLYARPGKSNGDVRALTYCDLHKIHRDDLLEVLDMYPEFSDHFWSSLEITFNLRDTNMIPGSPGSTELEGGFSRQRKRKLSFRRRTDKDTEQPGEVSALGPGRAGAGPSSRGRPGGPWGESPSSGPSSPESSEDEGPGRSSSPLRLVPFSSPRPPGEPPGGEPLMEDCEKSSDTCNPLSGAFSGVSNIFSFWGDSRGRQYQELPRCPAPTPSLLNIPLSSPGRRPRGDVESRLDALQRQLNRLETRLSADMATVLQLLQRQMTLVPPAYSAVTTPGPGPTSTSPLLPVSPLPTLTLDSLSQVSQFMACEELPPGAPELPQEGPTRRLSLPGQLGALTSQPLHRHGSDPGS
Cytochrome P450 1A2 (Homo sapiens), sequence (P05177 whole entry, looked up): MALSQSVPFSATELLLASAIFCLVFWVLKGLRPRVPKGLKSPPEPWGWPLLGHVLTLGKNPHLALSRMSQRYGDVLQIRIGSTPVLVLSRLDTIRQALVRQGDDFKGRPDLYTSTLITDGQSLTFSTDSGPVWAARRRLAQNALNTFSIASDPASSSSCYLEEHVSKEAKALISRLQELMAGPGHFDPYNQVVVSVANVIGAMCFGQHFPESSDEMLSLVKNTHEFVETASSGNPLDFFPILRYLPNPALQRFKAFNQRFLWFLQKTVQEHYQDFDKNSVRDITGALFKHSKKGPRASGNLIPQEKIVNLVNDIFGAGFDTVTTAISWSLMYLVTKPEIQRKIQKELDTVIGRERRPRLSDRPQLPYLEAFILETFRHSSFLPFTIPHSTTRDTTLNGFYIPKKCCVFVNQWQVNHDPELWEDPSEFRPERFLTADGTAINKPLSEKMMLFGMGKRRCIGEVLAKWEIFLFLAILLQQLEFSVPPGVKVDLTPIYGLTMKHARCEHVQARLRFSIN

COC(=O)[C@@]1(Cc2ccccc2)[C@H]2c3cc(C(=O)N4CCCC4)n(CC4CC4)c3C[C@H]2CN1C(=O)c1ccccc1
inactive: Potency [1]

CC(C)[C@@H](CC(=O)N[C@@H]1CCNC[C@H]1C(=O)N[C@H](CC(=O)N[C@@H](CCC(=O)O)CC(=O)O)Cc1c[nH]c2ccccc12)NC(=O)C[C@H](Cc1c[nH]c2ccccc12)NC(=O)[C@@H]1CNCC[C@H]1N
inactive: Potency [1]

CC(C)C[C@@H](CC(=O)N[C@@H](CCCN)CC(=O)N[C@@H]1CCCC[C@H]1C(=O)N[C@H](CC(=O)N[C@@H](CCC(=O)O)CC(=O)O)CC(C)C)NC(=O)[C@@H]1CCCC[C@H]1N
inactive: Potency [1]

CCC/C=C(\CCC)C(NS(=O)(=O)c1ccc(C(F)(F)F)cc1)c1ccccc1 (stereo not drawn)
active: Potency [1] 7.94 µM

Cc1ccc(S(=O)(=O)Oc2ccc(N=Nc3ccc(-c4ccc(N=Nc5c(O)ccc6cc(S(=O)(=O)O)cc(S(=O)(=O)O)c56)c(C)c4)cc3C)cc2)cc1
active: Potency [2] 25.1 µM | Potency [3] 31.6 µM
inactive: Potency [4]

c1ccc2c(c1)-c1cccc3c1c-2cc1ccccc13
inactive: Potency [2] | Potency [5] | Potency [6] | Potency [7] | Potency [8] | Potency [9] | Potency [10] | Potency [11] | Potency [12] | Potency [13] | Potency [14] | Potency [15] | Potency [16] | Potency [17] | Potency [18] | Potency [19] | Potency [4] | Potency [20]

C=CC(=O)OCCOCCOC(=O)C=C
active: activity change, negative = cytotoxicity [3] -100% | Potency [5] 31.6 µM | Potency [6] 20 µM | Potency [7] 25.1 µM | Potency [8] 10 µM | Potency [9] 20 µM | Potency [10] 25.1 µM | Potency [11] 15.8 µM | Potency [12] 20 µM | Potency [13] 25.1 µM | Potency [14] 25.1 µM | Potency [15] 31.6 µM | Potency [16] 25.1 µM | Potency [17] 15.8 µM | Potency [18] 20 µM | Potency [19] 25.1 µM
inactive: Potency [4] | Potency [20]

CO[C@H]1/C=C/O[C@@]2(C)Oc3c(C)c(O)c4c(O)c(c5c(c4c3C2=O)NC2(CCN(CC(C)C)CC2)N=5)=NC(=O)/C(C)=C\C=C\[C@H](C)[C@H](O)[C@@H](C)[C@@H](O)[C@@H](C)[C@H](OC(C)=O)[C@@H]1C
inactive: Potency [5] | Potency [6] | Potency [8] | Potency [13] | Potency [14] | Potency [15] | Potency [18] | Potency [4] | Potency [20]

CC/C(=C(\c1ccccc1)c1ccc(OCCN(C)C)cc1)c1ccc(O)cc1
active: Potency [2] 31.6 µM | Potency [3] 31.6 µM
inactive: Potency [20]

ClC1=C(Cl)C(Cl)(Cl)C(Cl)=C1Cl
inactive: Potency [2] | Potency [3] | Potency [5] | Potency [6] | Potency [7] | Potency [8] | Potency [19] | Potency [20]

Cc1cc(Nc2ccc(O)cc2)ccc1N
inactive: Potency [5] | Potency [6] | Potency [19] | Potency [4]
active: Potency [8] 39.8 µM | Potency [9] 50.1 µM | Potency [10] 50.1 µM | Potency [11] 39.8 µM | Potency [12] 39.8 µM | Potency [13] 39.8 µM | Potency [14] 50.1 µM | Potency [15] 50.1 µM | Potency [16] 50.1 µM | Potency [17] 31.6 µM | Potency [18] 50.1 µM

CNc1ccc(O)cc1
active: Potency [3] 31.6 µM | Potency [5] 31.6 µM | Potency [6] 12.6 µM | Potency [7] 25.1 µM | Potency [8] 5.01 µM | Potency [9] 6.31 µM | Potency [10] 6.31 µM | Potency [11] 5.01 µM | Potency [12] 3.98 µM | Potency [13] 3.98 µM | Potency [14] 7.94 µM | Potency [15] 10 µM | Potency [16] 12.6 µM | Potency [17] 3.16 µM | Potency [18] 6.31 µM | Potency [19] 25.1 µM
inactive: Potency [4]

c1ccc2c(c1)ccc1cc3c(ccc4ccccc43)cc12
inactive: Potency [2] | Potency [3] | Potency [5] | Potency [6] | Potency [7] | Potency [8] | Potency [9] | Potency [10] | Potency [11] | Potency [12] | Potency [13] | Potency [14] | Potency [15] | Potency [16] | Potency [17] | Potency [18] | Potency [19] | Potency [4]
